Records with an inconclusive call do not appear. The source made the active and inactive calls. Rule for the calls: active = hit-call score of the fitted dose curve at least 0.9, where 1 is the maximum; inconclusive = response in the unintended direction; inactive = score below 0.9.
Assays:
[1] = molecular target: Glycogen synthase kinase-3 beta (Homo sapiens) (UniProt P49841); test: NVS_ENZ_hGSK3b: NovaScreen (NVS) Enzymatic Assay for human Glycogen Synthase Kinase-3 beta (GSK3b) (AID 2283165)
How it was run: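 Recombinant enzyme with specific fluorescent substrate, 1 h, product separated by electrophoretic mobility shift. Primary duplicate screen at 25 uM; actives (e.g. 30% inhibition) followed in singleton concentration-response to 50 uM. Signal loss fitted versus DMSO.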

[2] = molecular target: human Matrix Metalloproteinase-3 (MMP3), MMP3 (gene 4314) (UniProt P08254); test: NVS_ENZ_hMMP3: NovaScreen (NVS) Enzymatic Assay for human Matrix Metalloproteinase-3 (MMP3) (AID 2283185)
Sequence of human Matrix Metalloproteinase-3 (MMP3), MMP3 (gene 4314) (P08254 whole entry, looked up): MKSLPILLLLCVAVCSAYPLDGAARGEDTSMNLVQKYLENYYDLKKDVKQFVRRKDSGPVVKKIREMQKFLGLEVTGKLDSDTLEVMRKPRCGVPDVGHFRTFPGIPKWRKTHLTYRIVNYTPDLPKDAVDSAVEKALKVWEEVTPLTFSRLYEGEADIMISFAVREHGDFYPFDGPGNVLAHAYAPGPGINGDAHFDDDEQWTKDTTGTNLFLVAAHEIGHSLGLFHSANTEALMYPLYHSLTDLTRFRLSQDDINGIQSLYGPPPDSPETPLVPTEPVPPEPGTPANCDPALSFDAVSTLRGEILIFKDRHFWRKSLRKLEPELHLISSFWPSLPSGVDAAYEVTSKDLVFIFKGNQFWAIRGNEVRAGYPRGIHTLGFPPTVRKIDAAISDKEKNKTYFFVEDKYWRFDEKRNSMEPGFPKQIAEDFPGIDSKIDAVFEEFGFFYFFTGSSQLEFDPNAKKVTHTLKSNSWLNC
How it was run: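 Cell-free recombinant human MMP3 activity, fluorescence intensity read 1 h after dosing. Primary screen duplicate at 25 uM, actives retested in concentration series; loss of signal vs DMSO baseline.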

[3] = molecular target: human Insulin Receptor (InsR), INSR (gene 3643) (UniProt P06213); test: NVS_ENZ_hInsR: NovaScreen (NVS) Enzymatic Assay for human Insulin Receptor (InsR) (AID 2283168)
Sequence of human Insulin Receptor (InsR), INSR (gene 3643) (P06213 whole entry, looked up): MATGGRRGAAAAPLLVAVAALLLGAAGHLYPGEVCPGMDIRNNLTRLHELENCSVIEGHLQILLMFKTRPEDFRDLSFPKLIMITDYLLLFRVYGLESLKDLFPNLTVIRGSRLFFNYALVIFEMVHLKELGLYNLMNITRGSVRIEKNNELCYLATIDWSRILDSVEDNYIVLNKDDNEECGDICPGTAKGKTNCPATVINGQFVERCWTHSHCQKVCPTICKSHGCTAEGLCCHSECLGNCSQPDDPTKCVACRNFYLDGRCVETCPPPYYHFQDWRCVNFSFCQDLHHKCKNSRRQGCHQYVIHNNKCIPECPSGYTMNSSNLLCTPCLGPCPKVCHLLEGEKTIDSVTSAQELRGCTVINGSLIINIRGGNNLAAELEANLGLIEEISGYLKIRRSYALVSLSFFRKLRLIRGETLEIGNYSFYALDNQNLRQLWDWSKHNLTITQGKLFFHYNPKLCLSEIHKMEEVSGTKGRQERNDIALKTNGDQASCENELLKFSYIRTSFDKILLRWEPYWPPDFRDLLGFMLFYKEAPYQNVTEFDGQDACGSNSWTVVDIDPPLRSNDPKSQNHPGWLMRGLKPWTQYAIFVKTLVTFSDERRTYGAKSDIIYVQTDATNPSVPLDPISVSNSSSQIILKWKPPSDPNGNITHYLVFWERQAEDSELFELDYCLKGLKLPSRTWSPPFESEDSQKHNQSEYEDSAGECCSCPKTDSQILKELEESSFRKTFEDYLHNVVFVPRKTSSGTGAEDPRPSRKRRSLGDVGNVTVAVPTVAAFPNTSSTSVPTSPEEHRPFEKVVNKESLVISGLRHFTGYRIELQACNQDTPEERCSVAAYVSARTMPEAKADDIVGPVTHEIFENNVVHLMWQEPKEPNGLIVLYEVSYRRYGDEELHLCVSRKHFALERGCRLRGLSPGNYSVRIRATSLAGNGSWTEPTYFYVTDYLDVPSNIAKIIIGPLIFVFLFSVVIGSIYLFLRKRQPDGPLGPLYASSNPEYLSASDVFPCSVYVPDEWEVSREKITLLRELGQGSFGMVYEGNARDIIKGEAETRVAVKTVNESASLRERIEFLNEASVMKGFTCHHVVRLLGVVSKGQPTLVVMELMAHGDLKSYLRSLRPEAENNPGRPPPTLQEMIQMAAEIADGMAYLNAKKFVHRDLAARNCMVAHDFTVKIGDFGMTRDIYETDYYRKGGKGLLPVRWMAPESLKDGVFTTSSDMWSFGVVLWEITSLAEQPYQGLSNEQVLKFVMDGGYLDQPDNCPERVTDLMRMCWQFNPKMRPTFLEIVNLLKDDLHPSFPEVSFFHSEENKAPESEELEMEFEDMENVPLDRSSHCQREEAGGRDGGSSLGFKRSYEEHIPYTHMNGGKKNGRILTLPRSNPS
How it was run: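 Fluorescent substrate phosphorylation by recombinant kinase, product resolved by electrophoretic mobility shift, read 1 h after dosing. Screened in duplicate at 25 uM; hits (e.g., 30% inhibition) run in concentration-response to 50 uM; DMSO as baseline.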

[4] = molecular target: Mitogen-activated protein kinase 3 (Homo sapiens) (UniProt P27361); test: NVS_ENZ_hMAPK3: NovaScreen (NVS) Enzymatic Assay for human Mitogen-Activated Protein Kinase 3 (MAPK 3) (AID 2283177)
Sequence of Mitogen-activated protein kinase 3 (Homo sapiens) (P27361 whole entry, looked up): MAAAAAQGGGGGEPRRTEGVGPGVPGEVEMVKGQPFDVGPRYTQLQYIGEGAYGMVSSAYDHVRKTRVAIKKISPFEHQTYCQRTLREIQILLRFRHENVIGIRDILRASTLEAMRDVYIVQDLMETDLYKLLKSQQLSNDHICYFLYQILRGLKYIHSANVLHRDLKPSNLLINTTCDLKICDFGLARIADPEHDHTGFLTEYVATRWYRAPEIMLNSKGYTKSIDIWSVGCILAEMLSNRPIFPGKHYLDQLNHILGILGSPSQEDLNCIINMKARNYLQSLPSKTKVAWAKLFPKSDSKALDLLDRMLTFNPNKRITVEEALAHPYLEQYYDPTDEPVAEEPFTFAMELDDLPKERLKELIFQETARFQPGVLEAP
How it was run: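 Cell-free enzymatic assay with recombinant protein and specific substrate; fluorescence and electrophoretic mobility shift read-out 1 h after dosing. Primary screen duplicate at 25 uM; actives then run in concentration-response up to 50 uM, loss of signal versus DMSO.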

[5] = molecular target: human Janus Kinase 2 (Jak2), JAK2 (gene 3717) (UniProt O60674); test: NVS_ENZ_hJak2: NovaScreen (NVS) Enzymatic Assay for human Janus Kinase 2 (Jak2) (AID 2283169)
Sequence of human Janus Kinase 2 (Jak2), JAK2 (gene 3717) (O60674 whole entry, looked up): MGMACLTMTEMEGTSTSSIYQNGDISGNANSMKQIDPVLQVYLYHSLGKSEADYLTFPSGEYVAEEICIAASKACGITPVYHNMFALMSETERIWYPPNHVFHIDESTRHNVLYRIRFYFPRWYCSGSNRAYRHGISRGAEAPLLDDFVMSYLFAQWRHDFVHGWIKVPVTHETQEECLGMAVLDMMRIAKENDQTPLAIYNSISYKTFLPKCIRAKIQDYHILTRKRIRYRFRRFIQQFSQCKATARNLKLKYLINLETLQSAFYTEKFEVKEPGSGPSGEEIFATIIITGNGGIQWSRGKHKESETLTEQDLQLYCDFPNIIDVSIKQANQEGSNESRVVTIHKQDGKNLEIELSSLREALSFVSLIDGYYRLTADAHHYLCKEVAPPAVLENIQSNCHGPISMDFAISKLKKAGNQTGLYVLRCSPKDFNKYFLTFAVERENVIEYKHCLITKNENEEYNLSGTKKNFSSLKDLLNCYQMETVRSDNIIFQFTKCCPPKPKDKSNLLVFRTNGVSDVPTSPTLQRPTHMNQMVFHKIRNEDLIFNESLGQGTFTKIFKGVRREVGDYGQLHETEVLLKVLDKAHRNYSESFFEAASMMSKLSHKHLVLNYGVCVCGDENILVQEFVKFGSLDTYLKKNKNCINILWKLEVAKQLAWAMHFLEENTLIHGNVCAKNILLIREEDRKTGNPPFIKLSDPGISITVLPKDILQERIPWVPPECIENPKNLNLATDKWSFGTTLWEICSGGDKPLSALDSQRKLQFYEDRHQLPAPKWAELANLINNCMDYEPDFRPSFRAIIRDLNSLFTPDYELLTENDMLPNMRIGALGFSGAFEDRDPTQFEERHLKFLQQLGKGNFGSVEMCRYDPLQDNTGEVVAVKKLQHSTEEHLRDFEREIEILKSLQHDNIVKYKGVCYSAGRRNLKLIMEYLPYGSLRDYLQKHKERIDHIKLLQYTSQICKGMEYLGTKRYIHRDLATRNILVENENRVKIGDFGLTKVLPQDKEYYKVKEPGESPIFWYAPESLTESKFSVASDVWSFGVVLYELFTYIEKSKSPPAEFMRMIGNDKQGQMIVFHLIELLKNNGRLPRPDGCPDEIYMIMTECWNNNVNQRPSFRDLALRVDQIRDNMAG
How it was run: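 Cell-free recombinant human JAK2 enzyme activity assay, fluorescence/electrophoretic mobility shift read 1 h after dosing. Screened in duplicate at 25 uM, then concentration-response up to 50 uM; activity as signal loss relative to DMSO.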

[6] = molecular target: Collagenase 3 (Homo sapiens) (UniProt P45452); test: NVS_ENZ_hMMP13: NovaScreen (NVS) Enzymatic Assay for human Matrix Metalloproteinase-13 (MMP13) (AID 2283182)
How it was run: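 Recombinant MMP13 cleaving fluorescent substrate, cell-free, measured 1 h after dosing. Primary duplicate screen at 25 uM; actives tested in concentration-response up to 50 uM; loss of signal relative to DMSO.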

[7] = molecular target: human Matrix Metalloproteinase-2 (MMP2), MMP2 (gene 4313) (UniProt P08253); test: NVS_ENZ_hMMP2: NovaScreen (NVS) Enzymatic Assay for human Matrix Metalloproteinase-2 (MMP2) (AID 2283184)
How it was run: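 Cell-free recombinant MMP2 activity with a fluorescent substrate, read 1 h after dosing. Primary screen in duplicate at 25 uM; actives then run in concentration series; loss of signal fitted versus DMSO.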

[8] = molecular target: human Phosphodiesterase 5 (PDE5), PDE5A (gene 8654) (UniProt O76074); test: NVS_ENZ_hPDE5: NovaScreen (NVS) Enzymatic Assay for human Phosphodiesterase 5 (PDE5) (AID 2283194)
How it was run: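 Recombinant human PDE5 with specific substrate, read 1 h after dosing by fluorescence with electrophoretic mobility-shift separation of substrate and product. Initial single-concentration duplicate screen at 25 uM, actives followed in concentration series; loss of activity versus DMSO.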

[9] = molecular target: human Phosphodiesterase 10 (PDE10), PDE10A (gene 10846) (UniProt Q9Y233); test: NVS_ENZ_hPDE10: NovaScreen (NVS) Enzymatic Assay for human Phosphodiesterase 10 (PDE10) (AID 2283195)
How it was run: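 PDE10A, cell-free; 1 h incubation; fluorescence intensity + electrophoretic mobility shift separating substrate/product; DMSO = baseline; 25 uM duplicate primary, CRC up to 50 uM.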

[10] = molecular target: human Phosphoinositide 3-kinase alpha (PI3Ka), PIK3CA (gene 5290) (UniProt P42336); test: NVS_ENZ_hPI3Ka: NovaScreen (NVS) Enzymatic Assay for human Phosphoinositide 3-kinase alpha (PI3Ka) (AID 2283196)
Sequence of human Phosphoinositide 3-kinase alpha (PI3Ka), PIK3CA (gene 5290) (P42336 whole entry, looked up): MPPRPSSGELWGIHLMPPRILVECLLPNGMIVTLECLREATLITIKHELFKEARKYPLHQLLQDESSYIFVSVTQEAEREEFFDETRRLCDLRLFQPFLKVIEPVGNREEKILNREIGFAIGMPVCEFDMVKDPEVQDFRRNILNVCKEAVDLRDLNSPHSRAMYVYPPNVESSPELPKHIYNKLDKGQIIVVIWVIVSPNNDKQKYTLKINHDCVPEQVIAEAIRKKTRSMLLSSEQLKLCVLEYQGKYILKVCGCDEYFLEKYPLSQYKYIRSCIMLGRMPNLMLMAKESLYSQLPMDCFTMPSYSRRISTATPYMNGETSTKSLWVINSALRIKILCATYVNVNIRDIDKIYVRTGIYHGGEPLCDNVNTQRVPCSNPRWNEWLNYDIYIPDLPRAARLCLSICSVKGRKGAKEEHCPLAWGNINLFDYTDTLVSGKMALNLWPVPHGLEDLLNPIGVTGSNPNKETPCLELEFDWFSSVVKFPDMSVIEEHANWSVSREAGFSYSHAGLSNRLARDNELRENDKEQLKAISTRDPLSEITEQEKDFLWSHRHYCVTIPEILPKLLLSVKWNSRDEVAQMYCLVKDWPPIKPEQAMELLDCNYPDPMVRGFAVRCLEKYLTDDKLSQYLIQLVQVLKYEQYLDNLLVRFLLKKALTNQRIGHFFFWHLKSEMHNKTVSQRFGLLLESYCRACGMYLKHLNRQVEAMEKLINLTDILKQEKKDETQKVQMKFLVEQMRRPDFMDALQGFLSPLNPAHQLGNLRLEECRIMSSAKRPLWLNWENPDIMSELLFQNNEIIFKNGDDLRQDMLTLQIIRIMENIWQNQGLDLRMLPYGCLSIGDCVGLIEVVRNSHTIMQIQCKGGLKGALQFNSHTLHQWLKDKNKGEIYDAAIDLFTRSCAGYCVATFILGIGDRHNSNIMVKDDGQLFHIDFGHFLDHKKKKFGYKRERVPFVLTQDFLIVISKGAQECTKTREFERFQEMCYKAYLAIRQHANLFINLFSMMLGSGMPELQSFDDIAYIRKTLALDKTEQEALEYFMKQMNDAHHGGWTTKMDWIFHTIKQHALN
How it was run: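 Recombinant human PI3Kα with fluorescent substrate, 1 h, product separated by electrophoretic mobility shift; 25 uM duplicate screen, hits (e.g., 30% inhibition) retested singly up to 50 uM; loss of signal vs DMSO.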

[11] = molecular target: human Mitogen- and Stress-activated Protein Kinase-1 (Msk1), RPS6KA5 (gene 9252) (UniProt O75582); test: NVS_ENZ_hMsk1: NovaScreen (NVS) Enzymatic Assay for human Mitogen- and Stress-activated Protein Kinase-1 (Msk1) (AID 2283187)
How it was run: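 Recombinant kinase with fluorescent substrate; product separated by electrophoretic mobility shift, read 1 h after dosing. Screened in duplicate at 25 uM; hits (e.g. ≥30% inhibition) tested in concentration–response up to 50 uM. DMSO baseline.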

[12] = molecular target: human Phosphodiesterase 4A1 (PDE4A1), PDE4A (gene 5141) (UniProt P27815); test: NVS_ENZ_hPDE4A1: NovaScreen (NVS) Enzymatic Assay for human Phosphodiesterase 4A1 (PDE4A1) (AID 2283191)
How it was run: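 Cell-free recombinant human PDE4A1 with fluorescent substrate; product separated by electrophoretic mobility shift, 1 h. Screened at 25 uM, then up to 50 uM in concentration-response; loss of signal fitted against DMSO.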

[13] = molecular target: human c-Jun N-terminal Kinases (JNK2), MAPK9 (gene 5601) (UniProt P45984); test: NVS_ENZ_hJNK2: NovaScreen (NVS) Enzymatic Assay for human c-Jun N-terminal Kinases (JNK2) (AID 2283171)
How it was run: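 Cell-free recombinant human JNK2 activity assay; fluorescent substrate and product separated by electrophoretic mobility shift, read 1 h after dosing. Primary duplicate screen at 25 uM; actives run in concentration-response up to 50 uM, relative to DMSO.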

[14] = molecular target: cAMP-dependent protein kinase catalytic subunit alpha (Homo sapiens) (UniProt P17612); test: NVS_ENZ_hPKA: NovaScreen (NVS) Enzymatic Assay for human Protein Kinase A (PKA) (AID 2283192)
How it was run: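 Recombinant human PKA with specific fluorescent substrate, product separated by electrophoretic mobility shift, read 1 h after dosing. Primary screen at 25 uM in duplicate; actives then run in concentration-response up to 50 uM, activity relative to DMSO.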

[15] = molecular target: human MAP Kinase-Activated Protein Kinase 2 (MAPKAPK2), MAPKAPK2 (gene 9261) (UniProt P49137); test: NVS_ENZ_hMAPKAPK2: NovaScreen (NVS) Enzymatic Assay for human MAP Kinase-Activated Protein Kinase 2 (MAPKAPK2) (AID 2283178)
How it was run: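 Cell-free recombinant human MAPKAPK2 activity measured by fluorescence with electrophoretic mobility shift separation of substrate and product, 1 hr after dosing. Loss of signal versus DMSO; primary screen at 25 uM, concentration-response up to 50 uM.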

Sequence of Glycogen synthase kinase-3 beta (Homo sapiens) (P49841 whole entry, looked up): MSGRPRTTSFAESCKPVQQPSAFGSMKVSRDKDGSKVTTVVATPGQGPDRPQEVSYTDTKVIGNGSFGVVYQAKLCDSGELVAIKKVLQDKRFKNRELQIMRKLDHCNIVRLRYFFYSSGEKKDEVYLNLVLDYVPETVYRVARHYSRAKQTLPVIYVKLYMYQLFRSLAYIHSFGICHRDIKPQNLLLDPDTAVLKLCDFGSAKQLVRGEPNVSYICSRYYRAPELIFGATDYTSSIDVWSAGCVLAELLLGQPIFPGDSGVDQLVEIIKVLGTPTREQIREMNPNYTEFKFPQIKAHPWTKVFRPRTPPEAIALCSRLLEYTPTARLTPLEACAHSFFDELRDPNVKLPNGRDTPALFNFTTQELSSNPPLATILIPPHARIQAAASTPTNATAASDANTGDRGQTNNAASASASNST

CCCCc1ccc2c(n1)[C@@H](c1ccc(OC)cc1C[C@H](C)C(=O)O)[C@H](C(=O)O)[C@H]2c1ccc2c(c1)OCO2
outcome [1]: inactive | AC50 [2]: 38.6 µM (active)

CC(=O)OCCOCCOCCOC(C)=O
outcome [3]: inactive

O=C(O)CCCCC(=O)O
outcome [3]: inactive | outcome [4]: inactive

Cc1nc(-c2ccc3c(c2)CCN(CCC2CCC(NC(=O)/C=C/c4ccc(F)cc4)CC2)CC3)no1 (stereo unspecified)
AC50 [5]: 17.1 µM (active) | AC50 [6]: 5.67 µM (active) | AC50 [7]: 13.7 µM (active) | AC50 [2]: 16.6 µM (active) | outcome [8]: inactive | AC50 [9]: 3.71 µM (active) | outcome [10]: inactive

CC1=C(/C=C/C(C)=C/C=C/C(C)=C/CO)C(C)(C)CCC1
outcome [5]: inactive | AC50 [6]: 18.2 µM (active) | outcome [11]: inactive | outcome [12]: inactive | outcome [8]: inactive

CCCCCCCCCCCCCCCC
outcome [5]: inactive

CC(=O)C(C)=CC1C(C)=CCCC1(C)C (stereo unspecified)
outcome [1]: inactive

NCCO
outcome [1]: inactive | outcome [13]: inactive | outcome [11]: inactive | outcome [14]: inactive

COc1cc(C=O)ccc1O
outcome [3]: inactive | AC50 [2]: 3.71 µM (active)

CCCCCCCCCCO
outcome [1]: inactive

NS(=O)(=O)c1cc2c(cc1Cl)NCNS2(=O)=O
outcome [1]: inactive

O=c1c(O)c(-c2ccc(O)c(O)c2)oc2cc(O)cc(O)c12
AC50 [1]: 0.073 µM (active)

CC(C)c1ccc(C(=O)N=C(N)N)cc1S(C)(=O)=O
outcome [1]: inactive | outcome [15]: inactive | outcome [10]: inactive

— PubChem BioAssay (EPA / NIEHS)
